This note sets out measurements from PubChem BioAssay (NCATS).

Test [1] can be described thus: BET inhibitor-based combinations targeting novel dependencies in MECOM-rearranged (r) AML: SET-2 cell line (AID 2202231).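 For viability: plate controls were DMSO treated cells for no effect and wells without cells for full effect.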 Note: nearly all actives have a fitted effect of over 35% in size. The settings on record: SET-2 AML cells viability, CellTiter-Glo luminescence, 48 h; viability: hits give low values, concentration not given here. The essentials:
(§1)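 Here, 11-point titrations of each agent were applied to 500 seeded cells and incubated 48 hr; CellTiter-Glo signal, scaled against DMSO and empty wells, was integrated as AUC, then Z-scored within the individual line.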

Test [2] in a line: BET inhibitor-based combinations targeting novel dependencies in MECOM-rearranged (r) AML: OCI-AML3 cell line (AID 2202232).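 For viability (% of control): series mostly up to about 46 µM; plate controls were DMSO vehicle wells for no effect and wells without cells for full effect.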 Note: nearly all actives have a fitted effect of over 35% in size. The settings on record: Potency: OCI-AML3 viability. The essentials:
as §1

A short description of test [3]: BET inhibitor-based combinations targeting novel dependencies in MECOM-rearranged (r) AML: MV-4-11 cell line (AID 2202233).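 For viability, % of control: plate controls were DMSO for no effect and blank wells for full effect.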 Note: nearly all actives have a fitted effect of over 45% in size. A digest of the protocol:
(§2)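 Normalized to DMSO and empty-well controls, the luminescence data from CellTiter-Glo after 48 hr drug exposure were fitted across 11 concentrations. Reported metrics are area under the dose-response curve and its Z-transformed form.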

A short description of test [4]: BET inhibitor-based combinations targeting novel dependencies in MECOM-rearranged (r) AML: HNT-34 cell line (AID 2202234).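 For viability (% of control): plate controls were vehicle wells for no effect and cell-free wells for full effect.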 Note: nearly all actives have a fitted effect of over 35% in size. A digest of the protocol:
as §2

Test [5] in a line: BET inhibitor-based combinations targeting novel dependencies in MECOM-rearranged (r) AML: UCSD-AML1 cell line (AID 2202235).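 For viability (% of control): series mostly up to about 46 µM; plate controls were DMSO vehicle wells for no effect and blank wells for full effect.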 Note: nearly all actives have a fitted effect of over 40% in size. The essentials: as §2
Test [6] is described as follows: BET inhibitor-based combinations targeting novel dependencies in MECOM-rearranged (r) AML: AML-191 cell line (AID 2202236; note: nearly all actives have a fitted effect of over 35% in size;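 for viability (% of control): plate controls were vehicle wells for no effect and wells without cells for full effect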). The essentials:
as §1

The nature of test [7]: BET inhibitor-based combinations targeting novel dependencies in MECOM-rearranged (r) AML: AML-194 cell line (AID 2202237; note: nearly all actives have a fitted effect of over 40% in size;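 for viability (% of control): plate controls were vehicle wells for no effect and wells without cells for full effect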). The essentials: as §1

Molecules are shown by their SMILES. Results filed as inconclusive are left out. Unmarked numbers belong to inactive results. Activity calls are given as the source filed them. Calls come from the whole dose curve; as a rule, active = well fitted curve in the direction sought with a large enough effect; inconclusive = small, poorly fitted or top-dose-only effect, or another doubt; inactive = no such curve, though single readings can be large; an effect the other way counts as inactive or inconclusive.
Potency is the fitted concentration of half-maximal effect.

Turning to `COc1ccc(S(=O)(=O)N(CCO)c2ccccc2CN(C)C/C=C/c2ccc(Cl)cc2)cc1`, the Potency in test [1] was 20.9 µM (active); in test [2], 14.8 µM (active); in test [3] it was 18.6 µM (active); in test [4] it was 13.2 µM (active); in test [5] it was 16.6 µM (active); in test [6], 14.8 µM (active). The Potency in test [7] was 18.6 µM (active).
As for `C[C@H]1[C@H](C)CC[C@]2(C(=O)O)CC[C@]3(C)C(=CC[C@@H]4[C@@]5(C)CC[C@H](O)C(C)(C)[C@@H]5CC[C@]43C)[C@H]12`, the viability (commonly a read-out of living cells in per cent, often relative to untreated cells) in test [1] was 102%. Besides, the Potency result in test [2], in test [3], in test [4], in test [5], in test [6] and in test [7] was “inactive” throughout.
As to `OC1CCC([C@H](O)C[C@H]2c3c(F)cccc3-c3cncn32)CC1` (some centres undefined), in test [1], the viability is 118%. In addition, the Potency entry in test [2], in test [3], in test [4], in test [5], in test [6] and in test [7] was “inactive” in each case.
With `CCC1=C[C@@H]2CN(C1)Cc1c([nH]c3ccccc13)[C@@](C(=O)OC)(c1cc3c(cc1OC)N(C)[C@H]1[C@@](O)(C(=O)OC)[C@H](OC(C)=O)[C@]4(CC)C=CCN5CC[C@]31[C@@H]54)C2`, the Potency in test [1] is 7.23 µM (active); in test [2] it was 0.257 µM (active); in test [3], 0.323 µM (active); in test [4], 0.229 µM (active); in test [5], 0.407 µM (active); in test [6], 0.645 µM (active). Also, the Potency in test [7] was 0.645 µM (active).
For the molecule `CC(C)(C)C(=O)N1N=CC[C@H]1c1ccccc1`, the viability in test [1] is 112%. For the same molecule, the Potency result in test [2], in test [3], in test [4], in test [5], in test [6] and in test [7] was “inactive” each time.
Turning to `CO[C@H]1/C=C\C=C(\C)C(=O)NC2=CC(=O)C(NCCN(C)C)=C(C[C@@H](C)C[C@H](OC)[C@H](O)[C@@H](C)/C=C(/C)[C@@H]1OC(N)=O)C2=O`, the Potency was 2.95 µM (active) in test [1]; 0.118 µM (active) in test [2]; 0.0295 µM (active) in test [3]; 0.417 µM (active) in test [4]; 0.296 µM (active) in test [5]; 1.05 µM (active) in test [6]. In test [7], the Potency was 0.662 µM (active).
For the molecule `CCCCCCCOc1ccc(CCC(N)(CO)CO)cc1C(F)(F)F`, the Potency in test [1] is 18.6 µM (active); in test [2], 16.6 µM (active); in test [3] it was 14.8 µM (active); in test [4], 14.8 µM (active); in test [5], 10.5 µM (active); in test [6] it was 18.6 µM (active). Besides, in test [7], the Potency was 14.8 µM (active).
In the case of `N=C(N)c1ccc(OCCCCCOc2ccc(C(=N)N)cc2)cc1`, the Potency was 20.9 µM (active) in test [1]; 8.33 µM (active) in test [2]; 13.2 µM (active) in test [3]; 26.3 µM (active) in test [4]; 23.5 µM (active) in test [5]; 18.6 µM (active) in test [6]. In test [7], the Potency was 20.9 µM (active).
For `C=C1CCC2[C@](C)(CO)C(O)CC[C@]2(C)C1C/C=C1/C(=O)OCC1O` (some centres undefined), the Potency is 14.8 µM (active) in test [1]; 7.42 µM (active) in test [2]; 3.32 µM (active) in test [3]; 5.9 µM (active) in test [4]; 11.8 µM (active) in test [5]; 7.42 µM (active) in test [6]. Further, the Potency in test [7] is 9.34 µM (active).
Consider `CCC(=O)NCC[C@@H]1CCc2ccc3c(c21)CCO3`, for which, in test [1], the viability was 114%. Moreover, the Potency entry in test [2], in test [3], in test [4], in test [5], in test [6] and in test [7] was “inactive” each time.
`CC(C)(O)CS(=O)(=O)Nc1ccc2c(c1)CCN(C(=O)COc1cccnc1)C2`: the viability in test [1] is 108%. For the same molecule, the Potency is 0.0235 µM (active) in test [2]; 0.105 µM (active) in test [3]; 0.0661 µM (active) in test [4]; 0.332 µM (active) in test [5]; 0.0661 µM (active) in test [6]. For the same molecule, the Potency entry in test [7] was “inactive”.
With `CCS(=O)(=O)Nc1ccc(Oc2ccc(F)cc2F)c(-c2cn(C)c(=O)c3[nH]ccc23)c1`, the Potency was 0.0525 µM (active) in test [1]; 0.0118 µM (active) in test [2]; 0.0083 µM (active) in test [3]; 0.0742 µM (active) in test [4]; 0.132 µM (active) in test [5]; 0.0742 µM (active) in test [6]. Further, in test [7], the Potency was 0.0833 µM (active).
`C[C@H](CCC(=O)O)[C@H]1CC[C@H]2[C@@H]3[C@H](O)C[C@@H]4C[C@H](O)CC[C@]4(C)[C@H]3CC[C@]12C`: in test [1], the viability is 104%. The Potency entry in test [2], in test [3], in test [4], in test [5], in test [6] and in test [7] was “inactive” each time.
Consider `Cn1cc(C[C@@H](N)C(=O)O)c2ccccc21`, for which the viability in test [1] was 113%. In addition, the viability (% of control) is 111% [at 8.46 µM] in test [2]; 100% [at 8.46 µM] in test [4]; 112% [at 8.46 µM] in test [5]; 110% [at 8.46 µM] in test [6]; 109% [at 8.46 µM] in test [7]. Moreover, the viability, % of control in test [3] was 103% [at 8.46 µM].
Turning to `NC(CC1c2ccccc2Oc2ccccc21)(C(=O)O)C1CC1C(=O)O` (centres undefined), the viability in test [1] was 118%. In addition, the Potency result in test [2], in test [3], in test [4], in test [5], in test [6] and in test [7] was “inactive” each time.
For `C[C@@H]1C[C@H](N)C[C@H](c2ccncc2NC(=O)c2ccc(F)c(-c3c(F)cccc3F)n2)C1`, the Potency in test [1] was 18.6 µM (active); in test [2], 16.6 µM (active); in test [3], 5.25 µM (active); in test [4], 5.25 µM (active); in test [5], 0.132 µM (active); in test [6], 10.5 µM (active). The Potency in test [7] is 5.9 µM (active).
Consider `CC(C)C(N)C(=O)OCC(CO)OCn1cnc2c(=O)[nH]c(N)nc21` (centres undefined), for which the viability in test [1] was 87%. Further, the Potency entry in test [2], in test [3], in test [4], in test [5], in test [6] and in test [7] was “inactive” each time.
